Laboratory results: PubChem BioAssay (Tox21)
Inconclusive results are not listed. Where a call stands in place of a potency, no number is given. The source made the active and inactive calls. Calls come from the whole dose curve; as a rule, active = well fitted activation curve with a large enough effect in the signal ratio in the repeat runs (not every such curve was filed as active); inconclusive = weak or mixed curves; inactive = flat fitted curve, though single readings scatter; the % refers to the signal ratio.

Assay: p53 small molecule agonists, cell-based qHTS assay (AID 1963582)
Details: HCT-116 p53RE-bla reporter, beta-lactamase FRET ratio, 16 h; series mostly up to 66 µM
Description: National Center for Advancing Translational Sciences [NCATS]
Division of Preclinical Innovation [DPI]
U.S. Environmental Protection Agency [EPA]
National Institutes of Environmental Health Sciences [NIEHS]
National Toxicology Program [NTP]
U.S. Food and Drug Administration [FDA]
p53, a tumor suppressor protein, is activated following cellular insult, including DNA damage and other cellular stresses. The activation of p53 regulates cell fate by inducing DNA repair, cell cycle arrest, apoptosis, or cellular senescence. The activation of p53, therefore, is a good indicator of DNA damage and other cellular stresses. […] The activation of the reporter gene under culture conditions can be detected by fluorescence intensity. This cell line was used to screen the Tox21 10K compound library in a 1536-well plate format and to identify agonists that activate the p53 signaling pathway.
Tox21 Assay Protocol Summary:
The p53RE-bla cells were dispensed at 4,000 cells/5 ul/well in 1536-well black wall/clear bottom plates using a Multidrop dispenser. After the assay plates were incubated at a 37 C/5% CO2 incubator for 5 hours, 23 nL of compounds dissolved in DMSO, positive controls or DMSO only was transferred to the assay plate by a pin tool. The plates were incubated at 37 C for 16 hours. After 1 uL of LiveBLAzerTM B/G FRET substrate was added using a Flying Reagent Dispenser, the plates were incubated at room temperature for 2 hours, and fluorescence intensity was measured by an Envision plate reader.

| Structure (SMILES) | Potency |
| --- | --- |
| CC(C)(C)c1cc(C=O)cc(C(C)(C)C)c1O | inactive |
| CN(C)CCc1c[nH]c2ccc(CS(=O)(=O)N3CCCC3)cc12 | inactive |
| CC(=O)OC(C)=O | inactive |
| Cc1nc2ccccn2c(=O)c1CCN1CCC(C(=O)c2ccc(F)cc2)CC1 | inactive |
| NS(=O)(=O)c1ccc(Cl)c(S(N)(=O)=O)c1 | inactive |
| CCOCC(O)COc1ccc(NC(=O)CC[S+](C)C)cc1 (stereo not given) | inactive |
| Cc1ccnc(NS(=O)(=O)c2ccc(N)cc2)n1 | inactive |
| CCCCCCCCCI | inactive |
| CCN(CC)c1ccc(N)cc1 | inactive |
| CCn1c2ccccc2c2cc([N+](=O)[O-])ccc21 | inactive |
| CCO[Si](OCC)(OCC)OCC | inactive |
| CCn1cc(C(=O)O)c(=O)c2cc(F)c(N3CCNC(C)C3)c(F)c21 (stereo not given) | inactive |
| CC(=O)c1c(C)cc(C(C)(C)C)cc1C | inactive |
| CCCCOc1ccc(OCCCN2CCOCC2)cc1 | inactive |
| CCCCCCOc1ccc(N)cc1 | inactive |
| CC(C)(O)c1ccc(CNC(=O)c2cccnc2Oc2ccc3nonc3c2)cc1 | inactive |
| CC1(C)CC(N)CC(C)(C)N1 | inactive |
| C[C@@H]1C[C@H]2[C@@H]3CCC4=CC(=O)C=C[C@]4(C)[C@@]3(F)[C@@H](O)C[C@]2(C)[C@@]1(O)C(=O)CO | inactive |
| COc1ccc(C(=O)Nc2ccccc2)cc1[N+](=O)[O-] | inactive |
| Cc1cc2c(cc1S(N)(=O)=O)S(=O)(=O)CCC2 | inactive |

| Structure (SMILES) | Potency |
| --- | --- |
| O=C(NCCCN1CCOCC1)c1ccc(Cl)cc1 | inactive |
| CC(C)C1OCCN1CCOC(=O)NCCCCCCNC(=O)OCCN1CCOC1C(C)C (stereo not given) | inactive |
| CC(=O)Nc1cccc(C)c1 | inactive |
| CN1CCCN=C1COC(=O)C(O)(c1ccccc1)C1CCCCC1 (stereo not given) | inactive |
| N#Cc1ccc(C(=O)O)cc1 | inactive |
| Nc1nc(N)c(-c2ccccc2)s1 | inactive |
| O=C(O)c1cc(C(=O)O)c(C(=O)O)cc1C(=O)O | inactive |
| Cc1cc(NC(=O)C2=C(O)c3ccccc3S(=O)(=O)N2C)no1 | inactive |
| CCCCCCC | inactive |
| OC1CCC(C2CCCCC2)CC1 (stereo not given) | inactive |
| Cc1cc(N)c(S(=O)(=O)O)cc1Cl | inactive |
| CC(=O)O[C@H]1C[C@@H]2CC[C@@H]3[C@H](CC[C@@]4(C)[C@H]3C[C@H]([N+]3(C)CCCCC3)[C@@H]4OC(C)=O)[C@@]2(C)C[C@@H]1N1CCCCC1 | inactive |
| O=C(O)/C=C/c1ccc(/C=C/C(=O)O)cc1 | inactive |
| CCN(CC)CCOC(=O)C(c1ccccc1)c1ccccc1 | inactive |
| c1ccc(-c2nn[nH]n2)cc1 | inactive |
| Cc1cccc(Nc2ccncc2S(=O)(=O)NC(=O)NC(C)C)c1 | inactive |
| CC(=O)CC(C)C | inactive |
| CCCC(C)C=O (stereo not given) | inactive |
| CNC(=O)CN(CCN(CCN(CC(=O)[O-])CC(=O)NC)CC(=O)[O-])CC(=O)[O-].O.[Gd+3] | inactive |
| O=C1c2ccccc2C(=O)N1CCl | inactive |
